Measured values: PubChem BioAssay (NCATS)
Values joined by “and” are separate entries in the source; they are usually repeats but may differ in a detail not shown here. Equal entries are not always repeated. Records with an inconclusive call do not appear. Entries that show only a call come without a potency. Active and inactive are the calls of the source. Unless noted, calls come from the whole dose curve; as a rule, active = well fitted curve in the direction sought with a large enough effect; inconclusive = small, poorly fitted or top-dose-only effect, or another doubt; inactive = no such curve, though single readings can be large; an effect the other way counts as inactive or inconclusive. Peptide text beside a SMILES is read from it.

How the values were obtained:
[1] = biological target: alpha-glucosidase (Oryza sativa, rice) (UniProt Q653V4); experiment: Counterscreen for Glucocerebrosidase Inhibitors: qHTS Assay for Rice alpha-Glucosidase at pH 5.0 (AID 997); details: rice alpha-glucosidase enzyme activity; series mostly up to 76.9 µM
Summary of the method: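 Endpoint fluorogenic assay at pH 5.0: compounds (0.7 nM to 77 uM) titrated against 4 nM rice enzyme and 400 uM 4-MU-alpha-glucoside for 20 min at room temperature; NaOH/glycine stop, read ex 365/em 440 nm, Hill-fitted AC50.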

[2] = qHTS Assay for Lipid Storage Modulators (AID 1519; calls by dose curve); details: Drosophila S3 cells, BODIPY lipid droplet/cell ratio, laser cytometry, cells loaded with oleic acid
Summary of the method: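 Cells seeded at 5,000 per well were treated with compounds over a concentration series and loaded with oleic acid (400 uM, as added). Lipid droplet fluorescence (488 nm excitation, 500-530 nm channel) was read by laser-scanning cytometry and normalized to 20 uM Triacsin C.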

[3] = Cell Viability - LYMP1-002 - Assay at 40 hr (AID 994); details: LYMP1-002 lymphoblastoid cell viability; series mostly up to 92.2 µM; note: nearly all actives have a fitted effect of over 60% in size
Summary of the method: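 Cells are plated at 2500 per well and rested 5 hr at 37 C. Compounds are added and incubated 40 hr at 37 C. CellTiter-Glo reagent is added for 30 min at room temperature before luminescence is read.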

[4] = qHTS Assay for Identification of Small Molecule Inducers of Hypoxia Response (AID 2120; active = well fitted curve in the direction sought with a large enough effect in the signal ratio, with a control signal flat, not every such curve was filed as active; the % refers to the signal ratio); details: hypoxia response reporter cells, beta-lactamase ratio readout; series mostly up to 104 µM
Summary of the method: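 Cell-based qHTS for reporter induction: hypoxia response element controlled beta-lactamase in ME-180 cells. Compounds incubated 17 h at 37 degrees C; activity from blue/green (460/530 nm) ratio, inducers ranked by AC50.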

[5] = measured here: cell count channel max response
[6] = measured here: lipid channel max response

CN=C(NC#N)Nc1ccc(C2=NNC(=O)C[C@@H]2C)cc1
outcome [1]: inactive | activity change, negative = inhibition ([2]; at 57.5 µM (top of the series)): -3.97% (inactive) | max response [2, 5]: -17.4% | max response [2, 6]: -20.4%

Nc1c(Br)cc(Br)cc1CNC1CCC(O)CC1 (centres undefined)
activity change, negative = inhibition ([2]; at 25.7 µM (top of the series)): -1.33% (inactive) | activity change, negative = inhibition ([2]; at 57.5 µM (top of the series)): 7.29% (inactive) | max response [2, 5]: -4.61% and 6.29% | max response [2, 6]: -3.94% and 15.7%

CC(=O)N[C@@H](CC(=O)O)C(=O)N[C@@H](CCC(=O)O)C(=O)O (Ac-Asp-Glu-OH)
activity change, negative = inhibition ([2]; at 25.7 µM (top of the series)): -3.36% (inactive) | activity change, negative = inhibition ([2]; at 57.5 µM (top of the series)): 6.33% (inactive) | max response [2, 5]: -8.34% and 14.1% | max response [2, 6]: -7.7% and 26.3%

O=S(=O)(O)O
Potency [3]: inactive | outcome [4]: inactive

O=CCCCC=O
Potency [3]: inactive

CCCCCCCC(=O)O
Potency [3]: inactive | outcome [4]: inactive

CCOC(C)=O
Potency [3]: inactive | outcome [4]: inactive

Nc1ccn([C@H]2CS[C@@H](CO)O2)c(=O)n1
Potency [3]: inactive | outcome [4]: inactive

COc1ccc(CCNC[C@H](O)c2ccc(O)cc2)cc1OC
outcome [1]: inactive

CC(O)CO (centres undefined)
Potency [3]: inactive | outcome [4]: inactive
